We go through 13 molecules from PubChem BioAssay (NCI).

Among the test systems are NCI-H23 lung; NCI-H226 lung; NCI-H322M lung; HOP-62 NSCLC; NCI-H460 lung; HOP-92 NSCLC; NCI-H522 lung; A549/ATCC NSCLC; 786-0 renal; COLO 205 colon.
Experiment in all cases: NCI-60 one-dose screen, 48 h (100 = growth as untreated, 0 = no growth, -100 = all killed)
Holding throughout (conditions): 10 µM unless noted

The structures appear in SMILES notation. About 83,000 compounds went through this panel and 20% of them were active in at least one assay; those are over-represented in the sample as a whole.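 Step 1: grow cells in 96-well plates. Step 2: add test compound at a single concentration. Step 3: incubate 48 h. Step 4: record percent growth.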 A number with no mark means an inactive call. Activity calls are given as the source filed them. Rule for the calls: active = growth percent below 10; inactive = the rest.

Turning to `CCC(=C(c1ccc(OCCN(C)C)cc1)c1ccc(OCCN(C)C)cc1)c1ccc(Cl)cc1`, the growth is 21.9% in the assay on NCI-H23 lung; 21.7% in the assay with NCI-H226 lung; 5.04% (active) in the assay with NCI-H322M lung; -65.7% (active) in the assay with HOP-62 NSCLC; -64.8% (active) in the assay with NCI-H460 lung; -5.13% (active) with HOP-92 NSCLC. The growth with NCI-H522 lung is -48.3% (active); in the assay with A549/ATCC NSCLC it was -72.3% (active); in the assay on 786-0 renal it was -80.7% (active); in the assay on COLO 205 colon, -67.3% (active).

Take `C1=CC(c2nn3c(-c4ccccc4)nnc3s2)=Cc2ccccc2O1`: the growth in the assay on NCI-H23 lung is 75.8%; with NCI-H226 lung it was 31.7%; with NCI-H322M lung, 96.3%; in the assay with HOP-62 NSCLC, 105%; in the assay with NCI-H460 lung it was 87.2%; with HOP-92 NSCLC, 55.9%. Moreover, the growth is 83.8% in the assay on NCI-H522 lung, 89.7% with A549/ATCC NSCLC, 91.8% with 786-0 renal and 90.2% in the assay with COLO 205 colon.

`CN1CCN(Cc2ccc(NC(=O)c3cncc(C#Cc4cnc5ccc(O[C@@H]6CCOC6)nn45)c3)cc2C(F)(F)F)CC1`: the growth with NCI-H23 lung is -65.2% (active); in the assay on NCI-H226 lung, -60.7% (active); with NCI-H322M lung it was -49.3% (active); with HOP-62 NSCLC it was -79.1% (active); with NCI-H460 lung, -83.3% (active); in the assay on HOP-92 NSCLC, -39.6% (active). The growth in the assay on NCI-H522 lung was -72% (active); in the assay on A549/ATCC NSCLC it was -76.8% (active); in the assay on 786-0 renal, -87.9% (active); with COLO 205 colon, -77.4% (active).

As to `O=C(CSc1nnc(-c2cccs2)n1-c1ccccc1)Nc1ccccc1`, the growth with NCI-H23 lung was 86%; in the assay on NCI-H226 lung, 64.4%; in the assay with NCI-H322M lung, 84%; with HOP-62 NSCLC, 46.7%; in the assay on NCI-H460 lung, 81.8%; in the assay on HOP-92 NSCLC, 53.3%. For the same molecule, the growth was 57.7% in the assay with NCI-H522 lung, 87.7% in the assay with A549/ATCC NSCLC, 85.1% in the assay on 786-0 renal and 104% in the assay with COLO 205 colon.

Consider `C#Cc1cc(C(=O)Nc2ccc(CNCCN3CCOCC3)c(C(F)(F)F)c2)ccc1C`, for which the growth was 92.2% in the assay with NCI-H23 lung; 95.4% in the assay on NCI-H226 lung; 98.3% in the assay with NCI-H322M lung; 102% in the assay on HOP-62 NSCLC; 101% in the assay on NCI-H460 lung; 68.7% in the assay with HOP-92 NSCLC. For the same molecule, the growth in the assay on NCI-H522 lung was 89.6%; with A549/ATCC NSCLC, 87.7%; in the assay with 786-0 renal, 80.7%; with COLO 205 colon it was 105%.

For `FC(F)(F)c1cc(Br)cc(-c2cc(-c3ccc4c(c3)OCCO4)[nH]n2)c1`, the growth with NCI-H23 lung is 40.1%; in the assay on NCI-H226 lung it was 53.8%; in the assay on NCI-H322M lung, 45.4%; in the assay with HOP-62 NSCLC, 52.2%; in the assay with NCI-H460 lung, 5.69% (active); in the assay with HOP-92 NSCLC it was 32%. In addition, the growth in the assay with NCI-H522 lung is 20.5%; in the assay on A549/ATCC NSCLC, 22.1%; in the assay with 786-0 renal, 28.3%; in the assay on COLO 205 colon, -12.9% (active).

With `COc1ccc(-c2cnc(NC(=O)CCCCCCNC(=O)C(O)(O)C(F)(F)F)s2)cc1`, the growth is -9.04% (active) with NCI-H23 lung; 5.81% (active) with NCI-H226 lung; 8.73% (active) in the assay with NCI-H322M lung; 1.79% (active) in the assay on HOP-62 NSCLC; 0.915% (active) in the assay on NCI-H460 lung; -25.4% (active) in the assay with HOP-92 NSCLC. In addition, the growth is -41.4% (active) in the assay on NCI-H522 lung, -12.5% (active) in the assay with A549/ATCC NSCLC, 14.9% in the assay with 786-0 renal and -70.8% (active) with COLO 205 colon.

`CCN(CC)c1ccc(/C=N/NC(=O)c2ccc(S(N)(=O)=O)cc2)cc1`: the growth was 25.1% in the assay with NCI-H23 lung; 45.1% with NCI-H226 lung; 28.1% with NCI-H322M lung; 18.6% with HOP-62 NSCLC; 7.17% (active) in the assay on NCI-H460 lung; 72.3% with HOP-92 NSCLC. Moreover, the growth with NCI-H522 lung is 18.7%; in the assay on A549/ATCC NSCLC, 26.1%; in the assay on 786-0 renal, 9.66% (active); in the assay with COLO 205 colon, 11.1%.

In the case of `Cn1c(SCC(=O)c2ccco2)nc2ccccc2c1=O`, the growth in the assay with NCI-H23 lung was 97.4%; in the assay on NCI-H226 lung, 79.5%; with NCI-H322M lung, 91.8%; in the assay on HOP-62 NSCLC, 99.7%; in the assay with NCI-H460 lung, 101%; in the assay with HOP-92 NSCLC, 90.6%. Besides, the growth in the assay with NCI-H522 lung was 101%; in the assay with A549/ATCC NSCLC, 108%; with 786-0 renal it was 110%; in the assay on COLO 205 colon, 118%.

As to `Cc1ccccc1N1CCN(C2=C(Cl)C(=O)c3ncccc3C2=O)CC1`, the growth is 38.1% in the assay on NCI-H23 lung; 94.2% with NCI-H226 lung; 89.9% in the assay on NCI-H322M lung; 59.5% in the assay with HOP-62 NSCLC; 53.1% with NCI-H460 lung; 118% with HOP-92 NSCLC. Moreover, the growth is -28% (active) in the assay with NCI-H522 lung, 99.6% in the assay with A549/ATCC NSCLC, 91% in the assay with 786-0 renal and 31.8% in the assay on COLO 205 colon.

As for `COc1cc2cc(Oc3ccc(NC(=O)Nc4ccc(F)c(C(F)(F)F)c4)cc3)c(C)nc2cc1OCCN(C)C`, the growth is 102% with NCI-H23 lung; 104% with NCI-H226 lung; 102% with NCI-H322M lung; 104% in the assay with HOP-62 NSCLC; 101% in the assay on NCI-H460 lung; 69.8% in the assay on HOP-92 NSCLC. Besides, the growth in the assay on NCI-H522 lung was 96.1%; with A549/ATCC NSCLC, 93.2%; in the assay with 786-0 renal it was 88.8%; in the assay with COLO 205 colon, 117%.

Regarding `Cc1[nH]c(C(=O)Nc2ccccc2OCc2cccc(C(=O)NC3CCNC3)c2)c(Cl)c1Cl` (stereo not given), the growth was 8.19% (active) in the assay with NCI-H23 lung; 87.2% in the assay with NCI-H226 lung; 70.2% with NCI-H322M lung; 6.22% (active) in the assay on HOP-62 NSCLC; -62.9% (active) with NCI-H460 lung; 70.2% with HOP-92 NSCLC. For the same molecule, the growth is -0.407% (active) with NCI-H522 lung, -51.2% (active) in the assay with A549/ATCC NSCLC, -69.2% (active) in the assay on 786-0 renal and -43.3% (active) in the assay with COLO 205 colon.

For `COc1cc(-c2nc(-c3ccccc3)[nH]c2-c2ccnc(NCCCNS(=O)(=O)c3cccc(F)c3)n2)ccc1F`, the growth was 101% in the assay with NCI-H23 lung; 83.9% in the assay with NCI-H226 lung; 102% with NCI-H322M lung; 130% with HOP-62 NSCLC; 94.2% with NCI-H460 lung; 134% in the assay on HOP-92 NSCLC. The growth is 85.4% in the assay with NCI-H522 lung, 87.1% in the assay with A549/ATCC NSCLC, 98.4% with 786-0 renal and 93% in the assay on COLO 205 colon.
